B2AR ag: activates human beta-2 adrenergic receptor causing internalization | P07550 | Am2.2-beta2AR cells, FAP receptor internalization, flow cytometry | response, % (no concentration beside the values) | 340,000 compounds, 0.43% hits;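 active = response above a set limit, near 3 SD of response in nonfluorescent compounds, cut at about 42% in these data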
Target sequence (P07550 whole entry, looked up): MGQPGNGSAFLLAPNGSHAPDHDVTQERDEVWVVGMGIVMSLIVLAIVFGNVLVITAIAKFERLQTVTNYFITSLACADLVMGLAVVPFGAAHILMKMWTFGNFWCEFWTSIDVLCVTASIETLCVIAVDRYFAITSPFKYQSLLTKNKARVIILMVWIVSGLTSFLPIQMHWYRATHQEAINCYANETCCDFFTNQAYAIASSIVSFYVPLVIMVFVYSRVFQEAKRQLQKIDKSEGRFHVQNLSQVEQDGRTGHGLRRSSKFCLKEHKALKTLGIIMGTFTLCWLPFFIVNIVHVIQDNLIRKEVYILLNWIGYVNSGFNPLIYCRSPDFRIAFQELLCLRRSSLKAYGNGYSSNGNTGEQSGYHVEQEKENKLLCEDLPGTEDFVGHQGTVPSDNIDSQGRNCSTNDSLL
Peg3 prom inh: inhibitors of Peg3 promoter. HeLa PEG-Prom luciferase reporter, luminescence, overnight. inhibition, % at 20 µM. 360,000 compounds, 1.7% hits. AID 588405;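 active = inhibition of at least 50% at 20 µM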
MITF TRPM1 inh: MITF TRPM1 promoter inhibition in SK-MEL-5 cells; inhibition, % at 12.5 µM; SK-MEL-5 TRPM1 promoter luciferase, 24 h; 330,000 compounds, 0.83% hits;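 active = mean inhibition across replicates of 60% or more, whatever share of single replicates reaches that level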
CF NFkB block: inhibitors of cystic fibrosis induced NF-kB; KKLEB NF-kB-GFP reporter, PAF-induced, GFP fluorescence overnight; inhibition, % at 5 µM; 360,000 compounds, 0.86% hits;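 active = at least 50% inhibition at 5 µM, scaled per plate between neutral and stimulator controls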;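 note: PAF is a Pseudomonas aeruginosa culture filtrate used as stimulus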
HIF-2a block: HIF-2a inhibition. 360,000 compounds, 0.72% hits. 786-0 RCC cells HIF-2a reporter, luciferase luminescence, overnight. inhibition, % at 18.8 µM;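 active = inhibition of the luminescence signal of 40% or more relative to plate controls, in a single-dose primary screen at 18.75 µM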
KKLEB tox: reduces viability of KKLEB cystic fibrosis airway cells; activity change (cytotoxicity), % at 5 µM; AID 602141; 360,000 compounds, 0.36% hits; KKLEB CF airway cells viability, ATPlite luminescence, overnight; active compounds read low; cells stimulated with P. aeruginosa culture filtrate;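 active = corrected activity change at or below -50% at 5 µM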
CF NFkB conf: CF NF-kB inhibition confirmation, single concentration; inhibition, % at 5 µM; 1,300 compounds, 64% hits; shares compounds with CF NFkB block; KKLEB CF airway cells, PAF-induced NF-kB-GFP fluorescence, overnight; AID 602472; in the data active = inhibition above about 40%;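 note: stimulus PAF is a Pseudomonas aeruginosa filtrate and not platelet activating factor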
Of the large screens only hits and unclear results are named; the others gave an inactive call (follow-up assays come after a bar, where shown). This is a sample that favours compounds with a hit; in the whole collection about 2.8% have one here.

Cc1cc(NS(=O)(=O)c2ccc(NC(=O)c3ccc([N+](=O)[O-])s3)cc2)nc(C)n1	none
Cc1nc(N2CCC(C(N)=O)CC2)c2c(-c3cccs3)csc2n1	CF NFkB block 66.7 | CF NFkB conf 68.2
O=C(Nc1ccc(F)cc1)Nc1nnc(COc2ccccc2F)s1	CF NFkB block 58 | CF NFkB conf 44
CCn1c(=O)c2c(cnn2C)c2ccccc21	CF NFkB block 72 | CF NFkB conf 78
Cc1ccc(/C(=C\CN2CCCC2)c2ccccn2)cc1	CF NFkB block 51 | CF NFkB conf inactive
COc1cccc2sc(N3CCN(c4nc5ccccc5s4)CC3)nc12	CF NFkB block 56.5 | CF NFkB conf inactive
CCc1ccc(-c2n[nH]nc2C2=CC(=O)C[C@H](c3ccc(F)cc3)C2)cc1	CF NFkB block 61.1 (no result: B2AR ag, MITF TRPM1 inh) | CF NFkB conf inactive
Cn1c(=N)n(CC(=O)c2ccc(F)cc2)c2ccccc21	none
O=[N+]([O-])c1cccc(-c2ccc(/C=N/Nc3nc(N4CCCCC4)nc(N4CCCCC4)n3)o2)c1	Peg3 prom inh 69, CF NFkB block 55 | CF NFkB conf inactive
O=S(=O)(Nc1ccc(Cl)cc1NS(=O)(=O)c1ccccc1)c1ccccc1	CF NFkB block 54.8 | CF NFkB conf 51.4
O=C(/C=C/Nc1ccccc1O)c1ccco1	none
O=[N+]([O-])c1cc([N+](=O)[O-])c2oc(-c3ccccc3)c(Br)c2c1O	CF NFkB block 50 | CF NFkB conf 87
COc1ccc(NC(=O)c2cccc(N3C(=O)c4ccc(C(=O)Nc5ccc(OC)c(O)c5)cc4C3=O)c2)cc1O	none
CN1CCN(c2ncnc3scc(-c4ccccc4Cl)c23)CC1	CF NFkB block 70.7 | CF NFkB conf 74.5
COc1ccc(-c2cncnc2-c2ccc(OC)cc2O)cc1	CF NFkB block 62 | CF NFkB conf 83
Cc1cccc(NC2=C(NCCO)C(=O)c3ccccc3C2=O)c1	none
CCCc1ccc(C(O)c2ncc(-c3ccccc3C)[nH]2)cc1 (stereo not drawn)	none (no result: B2AR ag, MITF TRPM1 inh)
Cc1ccc(S(=O)(=O)N2C[C@H]3N(C(=O)OC(C)C)N(C(=O)OC(C)C)C[C@H](OC(=O)NCc4ccco4)[C@@]3(O)C2)cc1	none (no result: B2AR ag, MITF TRPM1 inh)
Cc1cccc(C)c1-n1nnnc1C(c1ccccc1OC(F)(F)F)N1CCN(C/C=C/c2ccccc2)CC1 (stereo not drawn)	none (no result: B2AR ag, MITF TRPM1 inh)
N#Cc1ccsc1NC(=O)c1ccc(Cl)c([N+](=O)[O-])c1	CF NFkB block 50 | CF NFkB conf 68
COc1cc2c(C#N)c(N3CCCC3)nc(N)c2c(N)n1	none
COc1cc2oc(=O)cc(-c3ccc(-c4ccc(N(C)C)cc4)cc3)c2c(OC)c1OC	CF NFkB block 52 | CF NFkB conf 66
CCOC(=O)[C@]12Cc3c(cc(OC)c(OC)c3OC)[C@H]1N(Cc1ccccc1)C(=O)c1cc(OC)ccc12	none (no result: B2AR ag, Peg3 prom inh, MITF TRPM1 inh, CF NFkB block, KKLEB tox)
CCc1nn(CC(=O)NCCN2CCOCC2)c(=O)c2cc3c(OC)cccc3n12	none
CCOC(=O)N1C(=O)[C@](CC)(c2ccccc2)N1C(=O)OCC	CF NFkB block 56.2 | CF NFkB conf inactive
CCOC(=O)c1ccc(-n2[nH]c(-c3ccccc3)cc2=O)cc1	CF NFkB block 64 | CF NFkB conf 76
COC(C/C=C/C(=O)[C@H](C)OCc1ccccc1)OC	CF NFkB block 58 | CF NFkB conf inactive
COc1ccc(NC(=O)CCS(=O)(=O)c2ccc(Cl)cc2)cc1	none
Cc1ccc(S(=O)(=O)N2[C@@H](Cc3ccccc3)CO[C@H]2CC(=O)c2ccc(F)cc2)cc1	none (no result: B2AR ag, Peg3 prom inh, MITF TRPM1 inh, CF NFkB block, KKLEB tox)
Cc1ccc(S(=O)(=O)Oc2ccc(/C=N/NC(=O)c3nn(C)cc3[N+](=O)[O-])cc2)cc1	CF NFkB block 51.0 | CF NFkB conf inactive
CN(C)CCNC(=O)c1ccccc1-c1cc2ccccc2c(=O)o1	none
Cc1ccccc1C(C)(O)c1cnc(C)n1Cc1ccccc1 (stereo not drawn)	none (no result: B2AR ag, MITF TRPM1 inh)
COC(=O)c1ccc2nc(NC(=O)CCS(=O)(=O)c3ccccc3)sc2c1	CF NFkB block 58.0 | CF NFkB conf inactive
